# Most compounds without a hit are left out; they make up all but 4.1% or so of the library.
# PglD inh = C. jejuni PglD acetyltransferase inhibitors, primary screen, biochemical, DTNB colorimetric, single point. 0.098% of 360,000 active. purified PglD enzyme, DTNB colorimetric CoA detection. inhibition, % at 12.5 µM. UDP-N-acetylbacillosamine N-acetyltransferase PglD (Campylobacter jejuni); in the data active = inhibition above about 16%, passing the limit was not always enough
# F508del corr = F508del CFTR correction, initial screen, CFBE line, single point; CFBE cells, YFP halide quenching; stimulated with forskolin plus potentiator P3; % fluorescence drop versus neutral controls; activity (quench increase), % at 7.58 µM; 0.36% of 350,000 active;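 active = mean added fluorescence quench of at least 8% versus neutral control, with both replicates also reaching 8%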;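 also: cells transiently co-express mutant CFTR-F508del with the halide-sensitive YFP; corrector assay measuring rescue of mutant channel to the surface after 24 h compound exposure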
# HIV Env fusion = inhibitors of HIV-1 Env-driven cell-cell fusion, primary screen, HeLa-JRFL effector, CEM21 target cells, luciferase; inhibition, % at 12.3 µM; 1.1% of 360,000 active; AID 651610, 2012;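 active = mean replicate inhibition score of at least 50 and every replicate individually at or above 50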;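 also: 0% = plate neutral controls and 100% = maraviroc near 300 nM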
# ALR inh = inhibitors of human ALR sulfhydryl oxidase, primary screen, biochemical, H2O2 detection, HRP-luminol luminescence, single point; FAD-linked sulfhydryl oxidase ALR (Homo sapiens), P55789; purified ALR, DTT oxidation; inhibition, % (test concentration not listed); 3.8% of 290,000 active;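 active = mean replicate inhibition above about 79%, with every replicate also reaching it, limit read from the data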
# Target sequence (P55789 whole entry, looked up): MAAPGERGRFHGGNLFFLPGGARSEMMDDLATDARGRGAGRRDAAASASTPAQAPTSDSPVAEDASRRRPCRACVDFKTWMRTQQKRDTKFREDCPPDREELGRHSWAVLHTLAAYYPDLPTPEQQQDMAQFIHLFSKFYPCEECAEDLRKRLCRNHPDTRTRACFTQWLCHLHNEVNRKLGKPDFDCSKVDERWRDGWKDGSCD
# Casp6 inh = human caspase-6 inhibitors, primary screen, biochemical, VEID-R110 fluorescence, single point, set 2; P55212; purified caspase-6, Z-VEID-R110 cleavage fluorescence; inhibition, % at 12.5 µM; 0.53% of 350,000 active; AID 686996, 2013;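 active = mean inhibition across replicates at least about 35%, with every replicate also reaching that limit, limit read from the data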;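 also: 0% = median of neutral control wells and 100% = no fluorescence left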
# NSD2 HMT inh = NSD2 histone methyltransferase inhibitors, primary screen, biochemical, AlphaScreen, single concentration, set 2. Histone-lysine N-methyltransferase NSD2 (Homo sapiens), O96028. NSD2 peptide methylation, 120 min. inhibition, % at 12.5 µM. 0.54% of 310,000 active. AID 743445, 2014; in the data active = inhibition above about 50%
# The depositor's hits bear a star; nt = no result shown; [ ] = dose if it differs, or a comment.
SMILES,PglD inh,F508del corr,HIV Env fusion,ALR inh,Casp6 inh,NSD2 HMT inh
Cc1ccc(S(=O)(=O)N2CCCCC2)cc1C(=O)NCCC1=CCCCC1,nt,-2,73*,0,1,-13
C[C@H](CO)N1C[C@H](C)[C@H](CN(C)S(=O)(=O)c2cn(C)cn2)OCCCC[C@H](C)Oc2ccc(NS(=O)(=O)c3cccs3)cc2C1=O,0,3,-6[16.7 µM],nt,-1,nt
Oc1ccc(O)c(-c2cnns2)c1,nt,nt,22,99*,nt,-2
COc1ccc2c3c([nH]c2c1)[C@@H](CO)N(Cc1ccccc1)CC31CCN(S(=O)(=O)c2ccc(C)cc2)CC1,nt,4,4[16.7 µM],nt,3,nt
C[C@@H]1CN([C@H](C)CO)C(=O)c2cc(C#Cc3cccnc3)cnc2O[C@H]1CN(C)C,6,-1,-29[16.7 µM],nt,-3,nt
O=C(CCl)N(c1ccc(Cl)cc1)c1c[nH]c2ccccc12,1,nt,43,98*,8,2
S=c1[nH]cc(-c2ccccc2)[nH]1,nt,0,-27,99*,0,-1
COc1cccc(-c2ccc([C@@H]3[C@H](CO)N4C(=O)CN(C(=O)CN5CCOCC5)C[C@@H]34)cc2)c1,nt,4,nt,nt,0,nt
CCCNC(=O)N(C)C[C@@H]1Oc2cc(C#CCC(C)C)ccc2S(=O)(=O)N([C@@H](C)CO)C[C@H]1C,0,4,-1[16.7 µM],nt,0,nt
COc1ccc(Cl)cc1C1=NOC2(CCC2)C(=O)N1Cc1ccc(NC(C)=O)cc1,2,6,67*,nt,0,nt
O=C(CCc1ccc(O)c(O)c1)NNC(=S)NCCc1ccccc1,nt,nt,26,99*,7,1
O=C(O)COc1ccccc1/C=C1\SC(=O)N(Cc2ccc(F)cc2)C1=O,1,1,-2,98*,4,5
CCC(C)(C)NC(=O)C(c1sccc1C)N(Cc1ccco1)C(=O)c1csnn1 (stereo unspecified),1,-1,55*,1,nt,-1
N#Cc1c(-c2ccccc2)[nH]c(=S)[nH]c1=O,nt,nt,-20,57,nt,0
Cc1ccc(Cc2c(C)nc3nc(SCC(=O)NCc4ccco4)nn3c2C)cc1,-2,nt,1,8,nt,-2
CC1(C)Oc2cc3oc(-c4cc(O)cc(O)c4)cc3cc2CC1O (stereo unspecified),0,-2,nt,99*,2,nt
CN(Cc1ccccc1)C(=O)NC1CCCCC1,5,nt,-21,34,nt,-1
C[C@@H]1CN([C@@H](C)CO)C(=O)c2cc(C#Cc3cccc(F)c3)cnc2O[C@@H]1CN(C)CC1CC1,nt,0,9[16.7 µM],nt,nt,nt
COc1cccc2c1C(=O)c1c(O)c3c(c(O)c1C2=O)CC(O)(C(=O)CO)CC3OC1CC(N(C)C)C(O)C(C)O1 (stereo unspecified),nt,25*,59*,nt,-6,24
O=C(Nc1ccc(-c2ccccc2)cc1)[C@H]1[C@H](CO)[C@H]2Cn3c(cccc3=O)[C@@H]1N2Cc1ccncc1,nt,nt,-6[16.7 µM],nt,nt,nt
CN(C(=O)c1ccc(NC(=O)Cc2ccc(NC(=O)C3CCCN(C(=O)CCc4ccccc4)C3)cc2)cc1)C1CC1 (stereo unspecified),-1,0,56*,-3,-2,nt
O=C(c1ccc(N2CCOCC2)cc1)N1CCCC(Nc2ccccc2)C1 (stereo unspecified),4,0,-2,73,-4,3
CCN1CCN(CNC(=O)c2cnccn2)CC1,1,nt,nt,-4,nt,-1
CCCOCCOC(=O)c1[nH]c2c(c1C)C(=O)CC(c1cc(OC)ccc1OC)C2 (stereo unspecified),-1,9.6*,-392,1,-1,nt
CN(C)CCCNC(=O)C[C@@H]1CC[C@H]2[C@@H](COC[C@@H](O)CN2Cc2ccc(Cl)c(Cl)c2)O1,-2,1,8[16.7 µM],nt,-10,nt
Nc1ccc(Cc2ccc(N)c(C(=O)O)c2)cc1C(=O)O,3,0,nt,4,44*,8
Cc1ccc([N+](=O)[O-])cc1S(=O)(=O)Nc1ccc(O)c(Sc2ncn[nH]2)c1,-4,1,-13,94*,17,31

# High-throughput results as filed in PubChem.
